This is part of a sample that, as a whole, favours compounds with a hit. Of some 83,000 tested, about 20% had one in any assay.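 Single-concentration screen, 48 h exposure, 96-well plates. Endpoint: percent growth. Below 10 = active.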 Unmarked numbers belong to inactive results. Active and inactive are the calls of the source.
The compounds below were run on HCT-15 colon (assay: NCI-60 one-dose screen, 48 h (100 = growth as untreated, 0 = no growth, -100 = all killed)). Conditions: 10 µM unless noted.
Method: Growth inhibition of the HCT-15 human tumor cell line is measured as a screen for anti-cancer activity. Cells are grown in 96 well plates and exposed to the test compound for 48 hours. Compounds are tested at a single concentration, which is 10^-5 M for most compounds. The reported endpoint is percent growth (GI% or GIPRCNT), where numbers from 0 - 100% represent growth inhibition, and numbers from -100% - 0 represent cell death. For example, a value of 40 represents 60% growth inhibition. A value of 0 means no net growth occurred over the course of the experiment. A value of -40 indicates 40% of cells at the beginning of the experiment died by the end of the experiment. A value of -100 means all cells are dead at the end of the experiment.
NCI-60 Human Tumor Cell Lines Screen was performed using the standard one-dose NCI protocol, which is described in more detail at https://dtp.cancer.gov/discovery_development/nci-60/default.htm.
Compounds with GIPRCNT values below 10 were considered active. Activity score was based on GIPRCNT using the following formula: […]
Score is 0 for GIPRCNT values of 100 or above, 50 for GIPRCNT values of 0, and 100 for GIPRCNT values of -100.

Going from `Cc1c(C(N)=O)sc2ncn(Cc3ccccc3)c(=O)c12` to `Cc1nn(-c2ccccc2)c2nc3c(nc12)C(=O)CCC3`, the growth falls from 115% to 88.5%.

First: CNc1ccc(CSc2ccc(Cl)cc2)cc1
Second: Cc1nn(-c2ccc(Cl)cc2)c2nc3c(nc12)C(=O)c1ccccc1-3
The growth of the first is lower: 94.8% for the first, 98.5% for the second.

First: Cc1ccc(C(C)C)cc1NC(=O)Nc1ccc([N+](=O)[O-])cc1
Second: Cc1cc(NC(=O)Nc2cc(Cl)ccc2C)no1
The growth of the first is lower: 10.7% for the first, 100% for the second.

First: Cc1cc(C)n(C(=O)c2nn(-c3ccc(Cl)cc3)cc2O)n1
Second: CCOC(=O)C1=NN(c2ccc(Cl)cc2)C2C3N(c4ccc(Cl)cc4)N=C(C(=O)OCC)N3c3ccccc3N12 (stereo not given)
The growth of the first is lower: 50.2% for the first, 121% for the second.

Compared with `CCN1CCN(c2cc(-c3cn[nH]c3-c3cc(C)cc(OC)c3)nc(-c3cccnc3)n2)CC1`, `c1ccc(N2CCN(c3nncc4ccccc34)CC2)nc1` is higher in growth: 19.2% for the first, 108% for the second.

Compared with `CN(C)c1cccc2c(S(=O)(=O)N[C@H]3CC[C@H]4[C@@H]5CCc6cc(O)ccc6[C@H]5CC[C@]34C)cccc12`, `CC12CCC3C(CCC4CC(=O)/C(=C\O)CC43C)C1CCC(=O)O2` (stereo not given) is higher in growth: 18% for the first, 121% for the second.

Going from `NC(=Nc1ccccc1)SCCCCSC(N)=Nc1ccccc1` to `CCOC(=O)C(Cc1ccccc1)(C(=O)OCC)C(Br)C(=O)c1ccccc1` (stereo not given), the growth falls from 83.1% to 41.9%.

Going from `COc1cc(/C=C/C(=O)Nc2cccnc2Nc2cc(OC)c(OC)c(OC)c2)cc(OC)c1OC` to `COc1cc(-c2cc(C(=O)Nc3nc4ccccc4s3)nc3cc(-c4ccccc4)nn23)cc(OC)c1OC`, the growth falls from 97.3% to 85.3%.

Going from `Cn1cc(-c2csc(-c3cn(C)c4ncccc34)n2)c2cccnc21` to `O=C(CSc1nc2c(n1Nc1ccccc1)-c1ccccc1SC2)Nc1nc(-c2ccc(Cl)cc2)cs1`, the growth falls from 90.6% to 77.4%.

First: C=C(C)[C@@H]1C/C=C(/C=O)CC[C@@H]2O[C@@]2(C)CC/C=C(\C)CC1
Second: CC1(C)OC(=O)C(=Cc2ccccc2Br)C(=O)O1
The growth of the first is higher: 105% for the first, 88.6% for the second.

First: O=C1C(=O)c2ccc(Br)cc2-c2cc(Br)ccc21
Second: COc1cccc(C2C(C#N)=C(N)Oc3cc(OC)ccc32)c1 (stereo not given)
The growth of the first is higher: 50.2% for the first, 10.4% for the second.

First: O=[N+]([O-])c1ccc(N/N=C\c2ccccc2[N+](=O)[O-])nc1
Second: Cn1cnc([N+](=O)[O-])c1S(=O)(=O)Oc1ccc(Cl)cc1
The growth of the first is higher: 100% for the first, 59% for the second.

Compared with `C/C(=N/N=C(N)N)c1ccc(Cl)cc1`, `O=C(CCc1nnc2sc(Cc3ccccc3Cl)nn12)c1nc2ccccc2[nH]1` is lower in growth: 102% for the first, 92.3% for the second.

First: O=C1Cc2cc(CCn3cncn3)c(Cl)cc2N1
Second: Nc1nc2ncc(CCNc3ccc(C(=O)NC(CCC(=O)O)C(=O)O)cc3)nc2c(=O)[nH]1 (stereo not given)
The growth of the first is lower: 54.6% for the first, 98.2% for the second.

Going from `Nc1nc(SCc2ccccc2Cl)c(-c2ccccc2)c(SCc2ccccc2Cl)n1` to `NNC(=O)C1CC2c3ccccc3C1c1ccccc12` (stereo not given), the growth rises from 81.3% to 111%.

Compared with `N#Cc1c(N)[nH]c(S)c1C#N`, `O=C(Nc1ccc(Oc2ccc(NC(=O)Nc3ccc([N+](=O)[O-])cc3)cc2)cc1)Nc1ccc([N+](=O)[O-])cc1` is lower in growth: 100% for the first, 10.3% for the second.

With `C=C(C[C@](O)(C(=O)/C=C/c1ccc(Cl)cc1)C(=O)OC)c1ccccc1` the growth was 3.71% (active).
With `COC(=O)[C@]12CC[C@@H](C)[C@H](C)[C@@H]1C1=CC[C@@H]3[C@@]4(C)C=C(O)C(=O)[C@@]5(C)COC(=C54)C[C@@]3(C)[C@]1(C)CC2` the growth was -82.3% (active).
`CCCCCCCCCCCCCCCCCC1=NC(C)(C)CN1CCO` was tested, and the growth was -55.4% (active).
With `C/C(=C\CCc1ccsc1)CC/C=C(\C)CCCN1CCC(CO)CC1` the growth was 0.233% (active).
`CCCCCCCCCCCCCCCCCc1nccn1CCO` was tested, and the growth was 8.52% (active).
For `Cc1nnc(Nc2ccc(NC(=O)Nc3ccc(Cl)cc3)cc2)c2ccccc12`, the growth was 6.39% (active).
With `COc1ccc(Nc2ccnc(NCCCNc3ccnc4cc(Cl)ccc34)n2)cc1` the growth was -54.6% (active).
In the case of `CC[C@]1(O)CC2CN(CCc3c([nH]c4ccccc34)[C@@](C(=O)OC)(c3cc4c(cc3OC)N(C)[C@H]3[C@@](O)(C(=O)OC)[C@H](OC(C)=O)[C@]5(CC)C=CCN6CC[C@]43[C@@H]65)C2)C1` (stereo not given in full), the growth is reported as 6.5% (active).
